# The list shows a part of the results. A number with no mark means an inactive call. Calls of active or inactive are those of the source.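 Rule for the calls: active = at least twofold enzyme activation in any of six single-dose repeats, which the averaged readout prints as negative percent; inactive = the rest.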
# Biological target: Intestinal-type alkaline phosphatase (Homo sapiens) (UniProt P09923)
# Experiment: enhancement of intestinal alkaline phosphatase activity – biochemical, luminescence, single concentration, uHTS hits, confirmation (AID 434926)
# Conditions: purified IAP, CDP-Star luminescence, 30 min; at 8.3 µM; stronger effect = lower value
# Chain of Intestinal-type alkaline phosphatase (Homo sapiens) (P09923 whole entry, looked up): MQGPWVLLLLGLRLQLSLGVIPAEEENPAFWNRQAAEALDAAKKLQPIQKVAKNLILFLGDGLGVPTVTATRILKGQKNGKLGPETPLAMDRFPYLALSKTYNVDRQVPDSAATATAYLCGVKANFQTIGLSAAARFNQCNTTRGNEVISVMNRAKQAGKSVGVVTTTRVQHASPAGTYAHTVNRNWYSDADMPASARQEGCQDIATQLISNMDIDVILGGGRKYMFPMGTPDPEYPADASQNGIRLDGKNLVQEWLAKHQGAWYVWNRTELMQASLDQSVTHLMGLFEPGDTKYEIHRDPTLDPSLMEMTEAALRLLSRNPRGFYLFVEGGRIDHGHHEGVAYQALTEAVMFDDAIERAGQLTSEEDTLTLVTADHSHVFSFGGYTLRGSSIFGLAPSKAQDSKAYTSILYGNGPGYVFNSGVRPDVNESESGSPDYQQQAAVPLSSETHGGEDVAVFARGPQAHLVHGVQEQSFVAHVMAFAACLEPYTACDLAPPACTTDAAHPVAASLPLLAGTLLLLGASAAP
row,SMILES,"activation (%Activity, negative = activation)"
1,CCOC(=O)c1cn[nH]c1NC(=S)Nc1ccccc1,-69.2%
2,c1ccc(CSCCc2ccncc2)cc1,-33.2% (active)
3,COCCSc1nnc(NC(=O)CCS(=O)(=O)Cc2ccccc2)s1,-46.9%
4,c1ccc2[nH]c(-c3nc4ccccc4[nH]3)nc2c1,10.7%
5,O=C(Nc1ccon1)c1nc[nH]c1C(=O)NCc1ccccc1,88.5%
6,CCOc1ccc(NC(=O)CSc2nncn2C)cc1,-83.5% (active)
7,CC(C)Oc1ccc(CCC(=O)NNC(=S)NCc2ccccc2)cc1,46.5%
8,Cc1cccc(NS(=O)(=O)c2cccc(C(=O)NNC(=O)c3ccccc3O)c2)c1,29.2%
9,Cc1cc(C)cc(NC(=O)NC2CCN(CC(=O)Nc3cccc(Cl)c3C)CC2)c1,1.71%
10,C#CCOCCOCCOCCNc1nc(N2CCN(C(=O)CCCCCCCCCCNC(=O)[C@H]([C@@H](C)CC)n3cc(CCCCN=C(N)N)nn3)CC2)nc(N2CCN(C(=O)CCCCCCCCCCNC(=O)[C@H](CO)n3cc(CCCSC)nn3)CC2)n1,38.5%
11,O=C(Nc1ccc(Cl)cc1)c1ccsn1,-68.3%
12,O=C(NCCN1CCOCC1)[C@H](Cc1ccccc1)N1C(=O)c2ccccc2C1=O,-5.42%
13,Cc1c(C=O)c2ccccn2c1C(=O)c1ccncc1,5.63%
14,COc1cc(NC(=O)NCC2CCN(Cc3ccc(C)cc3)CC2)cc(OC)c1OC,-1.35%
15,CCCOCC(O)CC(CC)C(=O)NNC(=S)Nc1ccccc1 (stereo not given),-138% (active)
16,Cc1ccc(NC(=O)c2cc(-c3ccccc3O)n[nH]2)cc1C,-1.54%
17,OC1CN=C2Sc3ccccc3N2C1 (stereo not given),-100% (active)
18,OCCCN1c2ccccc2Nc2nnc(-c3ccccc3)cc21,-25.8%
19,Cn1c(=O)c2c(nc(N/N=C/c3cccs3)n2Cc2ccc(Br)cc2)n(C)c1=O,-8.19%
20,COc1ccc(C2=Nc3cc(C)ccc3OC2)cc1,58.3%
21,Cn1c(=O)c2sccc2n(Cc2ccc(Br)cc2)c1=O,6.79%
22,Cc1c(NC(=O)CN(C)CC(=O)Nc2ccc(F)c(F)c2F)c(=O)n(-c2ccccc2)n1C,-0.594%
23,CCC(C)C(=O)Nc1ccccc1N1CCN(c2ccc(F)cc2)CC1 (stereo not given),13.6%
24,CCCCOC(=O)Nc1sc2nc(C)cc(C)c2c1-n1cccc1,-49%
25,O=C(Nc1cccc(-c2cccc(Cl)c2)c1)C1CCN(C2CCC2)CC1,-7.84%

# Source: PubChem BioAssay AID434926 (Sanford-Burnham Center for Chemical Genomics, 2010)
